In the library only some 4.5% were active in any assay of this set; here they are far more common.
Gli-Sufu antag = blocks Gli-Sufu signaling in a luciferase reporter; Sufu-KO-LIGHT fibroblasts, Gli luciferase reporter luminescence; inhibition, % at 5 µM; 340,000 compounds, 0.74% hits; AID 588413;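 active means inhibition above about 55%, limit read from the data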
CSC inhib = cancer stem cell inhibition. cancer stem cell-like cells viability, luminescence. inhibition, % at 7.5 µM. 300,000 compounds, 1.1% hits. AID 2717; in the data active means inhibition above about 75%; tested in HMLE shEcad cells
Jurkat NFkB inh = lowers PMA/ionomycin-induced NF-kB signal in Jurkat cells; 330,000 compounds, 0.53% hits; inhibition, % at 4 µM; PMA/ionomycin-induced NF-kB luciferase reporter, luminescence; in the data active means inhibition above about 50%
Mdm2-MdmX inh = human Mdm2/MdmX binding inhibition | 330,000 compounds, 3% hits | AID 485346 | inhibition, % at 8 µM | SaOS-2 split-luciferase Mdm2/MdmX complementation, luminescence;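 active means inhibition of at least 50% at 8 µM in the primary screen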
Beta apoptosis = blocks beta cell apoptosis | protection from apoptosis, % (test concentration not listed) | INS-1E cytokine-induced death, ATP luminescence, 48 h; percent of positive-control rescue, neutral wells zero | AID 435005 | 300,000 compounds, 0.8% hits;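 active means Every replicate reaches about 75%, or at least half do and their mean reaches it too, limit read from the data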;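 further: higher means more ATP so stronger rescue from cytokine killing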
697 NFkB inh = inhibitors of the PMA/ionomycin-induced NF-kB reporter in 697 B cells | 697 B-cell NF-kB luciferase reporter, 16 h | inhibition, % at 4 µM | 330,000 compounds, 0.33% hits | AID 435022; in the data active means inhibition above about 35%
697 NFkB conf = inhibitors of the PMA/ionomycin-induced NF-kB reporter in 697 B cells, retest; shares compounds with 697 NFkB inh; inhibition, % at 4 µM; 697 B-cell NF-kB luciferase, 16 h; 2,000 compounds, 35% hits; in the data active means inhibition mostly above about 28%, no sharp cut-off; inactive means mostly below about 22%
Mdm2-MdmX conf = confirmation of human Mdm2/MdmX interaction inhibitors; shares compounds with Mdm2-MdmX inh; Mdm2-MdmX binding, luminescent assay; inhibition, % at 8 µM; 10,000 compounds, 55% hits; in the data active means inhibition above about 40%
FLuc counter = counter-screen for Mdm2/MdmX inhibitors: full-length luciferase; shares compounds with Mdm2-MdmX inh; SaOS-2 full-length luciferase counterscreen, luminescence; inhibition, % at 8 µM; 6,200 compounds, 77% hits;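 active means mean inhibition at 8 µM reaching about 37%, which flags the compound as non-specific, limit read from the data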;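 further: p53-null SaOS-2 cells with luciferase driven by a doxycycline-inducible promoter; compound on cells about two nights before reading with doxycycline added after day one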
Gli antag conf = confirmation of Gli-SUFU pathway antagonists. 2,500 compounds, 40% hits. AID 602428. Sufu-KO-LIGHT cells, Gli luciferase reporter, luminescence. shares compounds with Gli-Sufu antag. inhibition, % at 5 µM;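 active means mean inhibition at 5 µM reaching about 45%, limit read from the data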
Gli cytotox = cytotoxic in Gli-SUFU antagonist counter-screen. Sufu-KO-LIGHT cells cytotoxicity, ATP luminescence. 2,500 compounds, 32% hits. cytotoxicity, % at 5 µM. shares compounds with Gli-Sufu antag;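 active means mean cytotoxicity at 5 µM above about 25%, limit read from the data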;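 further: cells exposed to compound overnight for roughly 16 to 18 hours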
Wnt3a cs = counter-screen for Gli-SUFU antagonists: Wnt3a reporter inhibition. inhibition, % at 6.25 µM. 2,500 compounds, 20% hits. Wnt-LIGHT cells, Wnt3a-driven luciferase reporter, luminescence. AID 651995. shares compounds with Gli-Sufu antag;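 active means mean inhibition above about 25%, limit read from the data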
Large screens that a line does not name were inactive (follow-up assays come after a bar, where shown).

O=S(=O)(c1ccc2c(c1)C(=NO)c1cc(S(=O)(=O)N3CCCCC3)ccc1-2)N1CCCCC1	Gli-Sufu antag 95, CSC inhib 122, Mdm2-MdmX inh 95, Beta apoptosis 106, 697 NFkB inh 104 | 697 NFkB conf inactive | Mdm2-MdmX conf 99 | FLuc counter inactive | Gli antag conf 93 | Gli cytotox 71 | Wnt3a cs 104
N=c1c2c(n(Cc3ccc(Cl)c(Cl)c3)c3c1CCC3)CCCC2	Gli-Sufu antag 83, Mdm2-MdmX inh 74, Beta apoptosis 102, 697 NFkB inh 44 (no result: CSC inhib) | 697 NFkB conf 29 | Mdm2-MdmX conf 52 | FLuc counter 45 | Gli antag conf 89 | Gli cytotox inactive | Wnt3a cs 36
Cc1ccc(C(CNS(=O)(=O)c2cc(F)ccc2F)N2CCN(C)CC2)cc1 (stereo not drawn)	none (no result: CSC inhib, Beta apoptosis)
Cc1ccc(/C=C2/SC(=S)N(CCCC(=O)Nc3ccc(O)cc3)C2=O)cc1	Gli-Sufu antag 62, Mdm2-MdmX inh 92, 697 NFkB inh 88 (no result: CSC inhib, Beta apoptosis) | 697 NFkB conf 93 | Mdm2-MdmX conf 94 | FLuc counter 54 | Gli antag conf 67 | Gli cytotox 26 | Wnt3a cs 35
CC(C)=CCC[C@](C)(O[C@@H]1O[C@H](CO[C@@H]2O[C@H](CO)[C@@H](O)[C@H](O)[C@H]2O)[C@@H](O)[C@H](O)[C@H]1O)C1CC[C@]2(C)C1C(=O)CC1[C@@]3(C)CC[C@H](O[C@H]4O[C@@H](CO)[C@H](O)[C@@H](O)[C@@H]4O)C(C)(C)C3CC[C@]12C (stereo partly drawn)	none
CN1CCCN(C(=O)C2CCC(C(=O)N3CCCN(C)CC3)CC2)CC1 (stereo not drawn)	none | Gli antag conf inactive | Gli cytotox inactive | Wnt3a cs inactive
COc1ccc(NC(=O)C2CCN(S(=O)(=O)c3ccc(OC)c(OC)c3)CC2)cc1	none
Cc1ccc(Nc2nc(N3CCOCC3)nc(N3CCOCC3)n2)cc1C	Gli-Sufu antag 57, 697 NFkB inh 55 | 697 NFkB conf 47 | Gli antag conf 50 | Gli cytotox 41 | Wnt3a cs inactive
Cc1ccc(/C=C2\SC(=S)N(CCCC(=O)NNC(=O)c3ccccc3O)C2=O)cc1	Gli-Sufu antag 60, 697 NFkB inh 88 | 697 NFkB conf 76 | Gli antag conf 59 | Gli cytotox inactive | Wnt3a cs 100
COc1ccc(N=Nc2ccc(CO)cc2)cc1	none | 697 NFkB conf inactive
CC(=O)c1c(C)[nH]c(C(=O)OC(C)C(=O)Nc2ccc(C)c(S(=O)(=O)N3CCOCC3)c2)c1C (stereo not drawn)	none (no result: CSC inhib)
COc1ccc(-c2n(Cc3ccccc3)c3ccccc3[n+]2Cc2ccccc2)cc1	Gli-Sufu antag 72, Mdm2-MdmX inh 89, Beta apoptosis 113, 697 NFkB inh 41 | 697 NFkB conf 33 | Mdm2-MdmX conf 89 | FLuc counter inactive | Gli antag conf 77 | Gli cytotox 33 | Wnt3a cs inactive
CCOC(=O)c1sc(NC(=O)Nc2ccccc2F)nc1C	none | 697 NFkB conf inactive | Gli antag conf inactive | Gli cytotox 49 | Wnt3a cs 85
CSc1cccc(-c2nnc(NC(=O)c3cccc(N4C(=O)CCC4=O)c3)o2)c1	none
CCN(CC(=O)Nc1c(F)cccc1F)C(=O)c1cc(S(=O)(=O)N(CC)CC)ccc1N1CCCCC1	697 NFkB inh 66 | 697 NFkB conf 49 | Gli antag conf inactive | Gli cytotox inactive | Wnt3a cs inactive
CCOc1ccc(-c2c[n+]3c(n2-c2ccccc2)CCCCC3)cc1	Gli-Sufu antag 88, Beta apoptosis 98, 697 NFkB inh 60 | 697 NFkB conf 54 | Gli antag conf 88 | Gli cytotox 39 | Wnt3a cs inactive
CC1CC(C)CN(CCC(=O)Nc2ccc(Br)cc2)C1 (stereo not drawn)	none (no result: Beta apoptosis)
CCCc1nn(C)c2c(=O)[nH]c(-c3cc(S(=O)(=O)Nc4ccc(NC(C)=O)cc4)ccc3OCC)nc12	none
CCOc1ccc(N=C(NN)c2ccc3ccccc3n2)cc1	Gli-Sufu antag 64 | 697 NFkB conf inactive | Gli antag conf 73 | Gli cytotox inactive | Wnt3a cs 81
Cc1ccc(-c2noc(-c3cccs3)n2)cc1	none | 697 NFkB conf inactive
COc1cccc(Cn2nnc(C(=O)NCCc3ccc(Cl)cc3)c2N)c1	none
Cc1ccc(C(C)C)c(OCc2ccc(C(=O)N/N=C/c3ccc(O)c(O)c3)cc2)c1	Gli-Sufu antag 67, CSC inhib 109, Mdm2-MdmX inh 53 | 697 NFkB conf inactive | Mdm2-MdmX conf inactive | Gli antag conf 49 | Gli cytotox 29 | Wnt3a cs 93
Cc1nn(C)c(C)c1CN(C)S(=O)(=O)c1ccc2ccccc2c1	Gli-Sufu antag 75, Beta apoptosis 109, 697 NFkB inh 82 | 697 NFkB conf 72 | Gli antag conf 78 | Gli cytotox 28 | Wnt3a cs 37
COc1cc(OC)c2c(-c3cccc(-c4ccc(OC)c(F)c4)c3)cc(=O)oc2c1	Gli-Sufu antag 60, Mdm2-MdmX inh 68 (no result: CSC inhib, Jurkat NFkB inh, Beta apoptosis) | 697 NFkB conf inactive | Mdm2-MdmX conf 49 | FLuc counter 104 | Gli antag conf 59 | Gli cytotox 60 | Wnt3a cs inactive
O=C(NCC(c1ccco1)N1CCCC1)c1sc2ccccc2c1Cl (stereo not drawn)	none | Gli antag conf inactive | Gli cytotox inactive | Wnt3a cs inactive
CNC(=O)CSc1nc2nn(-c3ccccc3)c(=O)c-2c2n1CCCCC2	Gli-Sufu antag 56, 697 NFkB inh 35 | 697 NFkB conf 38 | Gli antag conf inactive | Gli cytotox inactive | Wnt3a cs inactive
O=C(Nc1ccc(NC(=O)c2cc3ccccc3o2)cc1)c1ccc2c(c1)OCCO2	697 NFkB inh 72 | 697 NFkB conf 59 | Gli antag conf 61 | Gli cytotox inactive | Wnt3a cs 88
CC(=O)c1cn(CCOc2cc(C)ccc2C)c2ccccc12	Gli-Sufu antag 68, Beta apoptosis 89, 697 NFkB inh 65 | 697 NFkB conf 83 | Gli antag conf 64 | Gli cytotox inactive | Wnt3a cs 46
O=C(OCc1ccccc1Cl)C1CC(=O)N(Cc2ccco2)C1 (stereo not drawn)	none
CCOc1ccc(NC(=O)OCCN2CCN(CCc3ccccc3)C(C)C2)cc1 (stereo not drawn)	none (no result: CSC inhib, Jurkat NFkB inh, Mdm2-MdmX inh, Beta apoptosis, 697 NFkB inh)
COc1ccc(/C=C2\CC/C(=C\c3ccc(OC)c(OC)c3)C2=O)cc1OC	none
CCCCC1SC(N)=NC1=O (stereo not drawn)	none (no result: CSC inhib, Jurkat NFkB inh, Mdm2-MdmX inh, Beta apoptosis, 697 NFkB inh)
COc1ccc(N=Nc2ccc3ccccc3c2)c(O)c1	none | 697 NFkB conf inactive
